Experimental data as given in PubChem BioAssay (NCI).
The panel holds about 83,000 compounds, 20% with a hit somewhere; the sample as a whole holds those more often.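 Compound tested at a single concentration for 48 hours in 96-well plates; a percent growth value below 10 was scored as active.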 The source made the active and inactive calls.

How the values were obtained:
Assay in all cases: NCI-60 one-dose screen, 48 h (100 = growth as untreated, 0 = no growth, -100 = all killed)
Settings in all cases: 10 µM unless noted
SR leukemia = system: SR leukemia
RPMI-8226 leukemia = system: RPMI-8226 leukemia
OVCAR-8 ovarian = system: OVCAR-8 ovarian
OVCAR-5 ovarian = system: OVCAR-5 ovarian
OVCAR-4 ovarian = system: OVCAR-4 ovarian
SK-OV-3 ovarian = system: SK-OV-3 ovarian
IGROV1 ovarian = system: IGROV1 ovarian
OVCAR-3 ovarian = system: OVCAR-3 ovarian
HS 578T breast = system: HS 578T breast
NCI/ADR-RES ovarian = system: NCI/ADR-RES ovarian
T-47D breast = system: T-47D breast
BT-549 breast = system: BT-549 breast
MDA-MB-435 melanoma = system: MDA-MB-435 melanoma
SW-620 colon = system: SW-620 colon
MCF7 breast = system: MCF7 breast
HCT-116 colon = system: HCT-116 colon
HCC-2998 colon = system: HCC-2998 colon
KM12 colon = system: KM12 colon

Measured: growth

CCN(CC)CCOc1ccc(Cl)c(C)c1
inactive: SR leukemia 92.3% | RPMI-8226 leukemia 99.9% | OVCAR-8 ovarian 104% | OVCAR-5 ovarian 101% | OVCAR-4 ovarian 117% | SK-OV-3 ovarian 98.1% | IGROV1 ovarian 99.6% | OVCAR-3 ovarian 95.1% | HS 578T breast 103% | NCI/ADR-RES ovarian 102% | T-47D breast 104% | BT-549 breast 112% | MDA-MB-435 melanoma 106% | SW-620 colon 106% | MCF7 breast 96.2% | HCT-116 colon 98.5% | HCC-2998 colon 90.6% | KM12 colon 105%

C=C1C(=O)O[C@H]2[C@H]1CC/C(Cn1cc(CNC(=O)/C=C/c3c[nH]c4ccccc34)nn1)=C\CC[C@@]1(C)O[C@@H]21
inactive: SR leukemia 56.6% | RPMI-8226 leukemia 13% | OVCAR-8 ovarian 98.9% | OVCAR-5 ovarian 114% | OVCAR-4 ovarian 100% | SK-OV-3 ovarian 103% | IGROV1 ovarian 86.2% | OVCAR-3 ovarian 30.5% | HS 578T breast 95.4% | NCI/ADR-RES ovarian 108% | T-47D breast 107% | BT-549 breast 112% | MDA-MB-435 melanoma 83.9% | SW-620 colon 49.9% | MCF7 breast 42% | HCT-116 colon 63.8% | HCC-2998 colon 118% | KM12 colon 98%

CCCCOc1ccc(/C=C2/SC(N3CCCC3)=NC2=O)cc1
inactive: SR leukemia 91.1% | RPMI-8226 leukemia 84.8% | OVCAR-8 ovarian 99.7% | OVCAR-5 ovarian 90.1% | OVCAR-4 ovarian 80.6% | SK-OV-3 ovarian 96.9% | IGROV1 ovarian 95.1% | OVCAR-3 ovarian 106% | HS 578T breast 116% | NCI/ADR-RES ovarian 90.8% | T-47D breast 65.9% | BT-549 breast 90.9% | MDA-MB-435 melanoma 95.6% | SW-620 colon 99.9% | MCF7 breast 107% | HCT-116 colon 92.2% | HCC-2998 colon 109% | KM12 colon 99.5%

CCCCCCCCCCCCNC(=O)[C@H]1CSC(c2cc3ccccc3s2)N1 (some centres not stated)
inactive: RPMI-8226 leukemia 18.7% | OVCAR-5 ovarian 20.5% | T-47D breast 52.5% | MCF7 breast 42.4% | HCC-2998 colon 61.4%
active: SR leukemia -34.6% | OVCAR-8 ovarian -32.9% | OVCAR-4 ovarian -68.5% | SK-OV-3 ovarian -30.1% | IGROV1 ovarian -63.2% | OVCAR-3 ovarian -61.3% | HS 578T breast -41.4% | NCI/ADR-RES ovarian -18.1% | BT-549 breast -60.1% | MDA-MB-435 melanoma -94.6% | SW-620 colon 3.61% | HCT-116 colon -80% | KM12 colon -50.7%

O=C(Nc1ccncc1)C(=O)c1cn(S(=O)(=O)c2ccc(Br)cc2)c2ccccc12
inactive: SR leukemia 26.1% | RPMI-8226 leukemia 35% | OVCAR-8 ovarian 58.6% | OVCAR-5 ovarian 64.4% | OVCAR-4 ovarian 73.3% | SK-OV-3 ovarian 93.9% | IGROV1 ovarian 45.1% | OVCAR-3 ovarian 14.7% | HS 578T breast 56.2% | T-47D breast 41% | BT-549 breast 41.1% | SW-620 colon 18.2% | MCF7 breast 19.7% | HCT-116 colon 14.3% | HCC-2998 colon 72% | KM12 colon 26.2%
active: NCI/ADR-RES ovarian 9.49% | MDA-MB-435 melanoma -3.46%

O=C(c1ccccc1)C1OC1c1ccc([N+](=O)[O-])cc1 (configuration not stated)
active: SW-620 colon 9.23%
inactive: SR leukemia 33.6% | RPMI-8226 leukemia 55.9% | OVCAR-8 ovarian 68.9% | OVCAR-5 ovarian 102% | OVCAR-4 ovarian 59.9% | SK-OV-3 ovarian 97.3% | IGROV1 ovarian 53.4% | OVCAR-3 ovarian 59.7% | HS 578T breast 88.8% | NCI/ADR-RES ovarian 57.9% | T-47D breast 52.6% | BT-549 breast 68.5% | MDA-MB-435 melanoma 39% | MCF7 breast 64.1% | HCT-116 colon 13.7% | HCC-2998 colon 115% | KM12 colon 62.6%

COc1ccc(/C=C2\N=C(c3ccccc3)N(C(=O)c3ccccc3O)NC2=O)cc1
inactive: SR leukemia 64% | RPMI-8226 leukemia 46.2% | OVCAR-8 ovarian 109% | OVCAR-5 ovarian 98.5% | OVCAR-4 ovarian 105% | SK-OV-3 ovarian 100% | IGROV1 ovarian 98.2% | OVCAR-3 ovarian 118% | HS 578T breast 93.8% | NCI/ADR-RES ovarian 93.1% | T-47D breast 96.6% | BT-549 breast 92% | MDA-MB-435 melanoma 95% | SW-620 colon 100% | MCF7 breast 92.8% | HCT-116 colon 92% | HCC-2998 colon 93.7% | KM12 colon 92%

O=C1/C(=C/c2ccccc2)Oc2ccc(O)c(I)c21
inactive: SR leukemia 98.2% | RPMI-8226 leukemia 95.4% | OVCAR-8 ovarian 96.7% | OVCAR-5 ovarian 108% | OVCAR-4 ovarian 95.4% | SK-OV-3 ovarian 99.6% | IGROV1 ovarian 68.3% | OVCAR-3 ovarian 101% | HS 578T breast 80.8% | NCI/ADR-RES ovarian 99.3% | T-47D breast 77.5% | BT-549 breast 84.3% | MDA-MB-435 melanoma 103% | SW-620 colon 95.5% | MCF7 breast 54.8% | HCT-116 colon 98.2% | HCC-2998 colon 114% | KM12 colon 98.8%

c1coc(CNc2ccnc(Nc3ccc(OCCN4CCCCC4)cc3)n2)c1
active: OVCAR-8 ovarian -5.87%
inactive: SR leukemia 61.5% | RPMI-8226 leukemia 71.1% | OVCAR-5 ovarian 97% | OVCAR-4 ovarian 87.6% | SK-OV-3 ovarian 103% | IGROV1 ovarian 98.1% | OVCAR-3 ovarian 90.1% | HS 578T breast 80.9% | NCI/ADR-RES ovarian 104% | T-47D breast 91.2% | BT-549 breast 97.5% | MDA-MB-435 melanoma 95.5% | SW-620 colon 98.7% | MCF7 breast 71.4% | HCT-116 colon 68.4% | HCC-2998 colon 99.5% | KM12 colon 84.8%
